Screening results: PubChem, Broad Institute
A selection follows.
aSyn 5UTR act = Activators via SNCA 5'UTR binding, MLPCN | AID 1814, 2009 | alpha-synuclein 5'UTR reporter, activators screen | activity score, % (tested at 7.5 µM), hits read low | actives 7.1% (n = 300,000); in the data active = activity score below about -60%
The depositor's hits bear a star.

SMILES | aSyn 5UTR act
O=C(COc1ccc(/C=N/NC(=O)c2cc3ccccc3o2)cc1Br)Nc1ccccc1 | 116.3
N#Cc1ccsc1NC(=O)COC(=O)c1cc2ccccc2cc1O | -178.1*
O=C(CSc1nnc(-c2ccc(O)cc2)o1)Nc1ccccc1 | -100.2*
Cc1ccc(C)c(C(=O)Nc2nc3ccccc3[nH]2)c1 | -69.4*
COCCC1CCCCN1C(=O)c1ccc2nc(Cc3ccccc3F)oc2c1 (configuration not stated) | -131.1*
Cc1ccccc1C(=O)N1CCN(c2ccc(NC(=O)c3ccc([N+](=O)[O-])o3)cc2)CC1 | -167.8*
CCOC(=O)CNC(=O)c1ccc2c(c1)OCCO2 | -64.5*
O=C(Nc1ccc(C(F)(F)F)cc1)c1ccccc1Br | -81.7*
Cc1ccc(C(=O)Nc2ccc(-c3csc(C)n3)cc2)cc1 | -137.6*
O=C(O)CC(=O)Nc1ccc(Oc2ccc(C(F)(F)F)cn2)c(Cl)c1 | 64.6
C/C(=N\NC(=O)c1ccco1)c1cc2ccccc2o1 | -93.9*
COc1ccccc1C(=O)N=c1sc2c(C)ccc(OC)c2n1C | -80.3*
O=C(NCc1cccnc1)Nc1ccc(Br)cc1 | -79.2*
O=C(NNC(=S)Nc1ccc(Cl)c(Cl)c1)c1ccccn1 | 68.0
Cc1cc(Br)ccc1OCc1nc(-c2cccnc2)no1 | -113.6*
Cc1ccc(NC(=O)c2ccc(Cl)cc2Cl)cc1O | -169.7*
Cc1cc(=O)n(C(NC(=O)c2ccccc2)C(=O)c2ccccc2)cn1 (configuration not stated) | -84.1*
Cc1cccc(NC(=O)NC(=O)c2ccccc2)n1 | -138.6*
CC1CN(S(=O)(=O)c2cc(C(=O)NCCC3=CCCCC3)ccc2Cl)CC(C)O1 (configuration not stated) | -85.2*
CC(=O)c1ccc(OCc2cc(=O)n3ccsc3n2)cc1 | -95.3*
O=C(NC(=S)Nc1ccc(N2CCCCC2)c(Cl)c1)c1cccs1 | -109.8*
Cc1ccnc(N/C=C/C(=O)c2ccc(Br)cc2)c1 | -62.4*
CCCOc1ccc2nc(NC(=O)OC)[nH]c2c1 | 83.9
COc1cc(C(=O)Nc2ccc(C(C)=O)cc2)c(Br)c(OC)c1OC | -83.3*
Cc1csc(NC(=O)c2sc3nc(-c4cccs4)ccc3c2N)n1 | -227.6*
SMILES | aSyn 5UTR act
CN(C)c1ccc(C(=O)/C=C/c2ccco2)cc1 | -226.3*
O=C(c1ccc2ccccc2c1)N1CCc2ccccc21 | -100.1*
Cc1cccc(OCC2=NS(=O)(=O)c3ccccc3N2)c1 | -93.4*
C/C(=N/NC(=O)c1ccccc1)c1ccc(NC(=O)C(F)(F)F)cc1 | -68.5*
CC(=O)N1CCN(c2ccc(NC(=O)c3cccc(C)c3)cc2)CC1 | -72.8*
COc1cc(CNC(=O)c2cccc(COc3ccc(Cl)cc3)c2)cc(OC)c1 | -76.9*
CCC1(C)Cc2c(sc3nc(SC)n(Cc4ccccc4)c(=O)c23)CO1 (configuration not stated) | -117.6*
O=C1NC(=S)N/C1=C/c1ccc2ccccc2c1 | -83.6*
Clc1ccc(CSc2ccc(-c3ccco3)nn2)cc1 | -164.6*
CC(C(Sc1ccccc1N)c1ccccc1)[N+](=O)[O-] (configuration not stated) | -82.8*
O=C(Nc1ccc(CSc2ccccc2)cc1)c1ccco1 | -125.4*
O=C(COC(=O)c1ccc(-c2nnc(-c3ccccc3)o2)cc1)c1ccccc1 | -125.7*
CCCCNC(=O)c1ccc(Cn2c(=S)[nH]c3c([nH]c4ccc(OC)cc43)c2=O)cc1 | 105.1
CC(=O)N(C)c1ccc(NC(=O)Nc2ccc(C)cc2)cc1 | -75.6*
CCOC(=O)Cc1ccc(NC(=O)c2ccc(C(C)(C)C)cc2)cc1 | 103.8
CCOc1ccc(Nc2nc(N)c3ccccc3n2)cc1 | 102.3
O=C1CSC(c2ccc(F)cc2)N1c1nc2ccccc2s1 (configuration not stated) | -91.3*
COc1ccccc1C(=O)Nc1nnc(-c2ccccc2)s1 | -152.9*
CC(C)Oc1ccc(C(=O)NC(=S)N2CCOCC2)cc1 | -78.8*
O=C1NN(c2ccccc2)C(=O)/C1=C/c1coc2ccccc2c1=O | -138.1*
O=C(Nc1cccc(O)c1)c1ccc(C(F)(F)F)cc1 | -166.0*
COc1cccc(-c2nn(-c3ccccc3)cc2CO)c1 | -126.6*
COc1cccc(C(=O)N/N=C(/c2ccccc2)c2ccccn2)c1 | 73.0
COc1ccc2c(c1)S/C(=C\C(=O)c1ccncc1)N2C | -165.2*
CCOC(=O)c1nn(-c2ccc3ccccc3c2)cc1O | -133.7*
SMILES | aSyn 5UTR act
O=C(CSc1nc2ccccc2[nH]1)c1ccc(Cl)s1 | -112.9*
CCCOc1ccc(C2=NNC(=O)CC2)cc1 | 77.5
Cn1c(CN2CCCC2)nc2cc(NC(=O)c3ccc(Cl)cc3)ccc21 | -62.8*
C/C(=N\Nc1ccc(C(=O)O)cc1)c1ccc2c(c1)Nc1ccccc1S2 | -109.5*
Cn1c(C(=O)Nc2ccc3c(c2)OCO3)cc2sccc21 | -244.7*
CCCCSc1nc(C)cc(SCC(=O)N/N=C/c2cccc(OC)c2O)n1 | 81.1
CC(C)n1cnc2cc(NC(=O)c3ccco3)ccc21 | -71.2*
CN(Cc1nccs1)C(=O)c1ccc2nc(Cc3ccccc3F)oc2c1 | -131.1*
COc1ccc(NC(=O)CCCc2ccccc2)cc1OC | -136.1*
COc1cc(OC)c(OC)cc1/C=C/c1cc(C(F)(F)F)[nH]c(=O)n1 | -121.1*
COc1ccc(CC(=O)n2nc(-c3ccc(Cl)cc3)nc2NCc2ccco2)cc1 | -105.2*
CCN(CC)c1ccc(/C=N/NC(=O)c2cccc(S(=O)(=O)Nc3ccccc3OC)c2)c(O)c1 | 95.2
Cc1ccc(NC(=O)c2sc(Cl)nc2-c2ccccc2)cc1 | -63.4*
O=c1nc(Nc2ccc(OCc3ccccc3)cc2)sc2ncccc12 | -96.0*
CSc1nc(-c2ccc(Cl)cc2)nn1C(=O)c1ccco1 | -107.2*
O=C(Oc1c(CN2CCOCC2)cc(Cl)c2cccnc12)c1ccccc1Cl | 105.2
N/C(Cc1nc(-c2ccc(Cl)cc2)cs1)=N/O | -67.3*
O=C(Nc1ccccc1Cl)c1csc(-c2cccnc2)n1 | -69.9*
O=c1c2ccccc2nc(COc2ccccc2)n1/N=C/c1ccco1 | -85.5*
O=C(NC(=S)NNC(=O)c1cnccn1)c1ccc(F)cc1 | 70.3
CC(C)(C)c1ccc(-c2noc(-c3ccno3)n2)cc1 | -120.2*
CCC(=O)n1nc(-c2ccc(OC)cc2)nc1NCc1cccs1 | -102.4*
COc1ccc(-c2cn(-c3ccccc3)c(=S)[nH]2)cc1OC | -100.4*
COc1cc(O)c2c(=O)cc(-c3ccccc3)oc2c1 | -144.9*
CCN(CC)c1ccc(NC(=S)NCC2CCCO2)cc1 (configuration not stated) | -82.8*
SMILES | aSyn 5UTR act
CCNc1nc(-c2ccc(OC(F)F)cc2)c(C)s1 | -72.0*
Cc1ccc(NC(=O)c2ccc(OCC3CCCO3)cc2)cc1 (configuration not stated) | -122.8*
COc1ccc(NC(=O)Nc2ccc3nonc3c2)cc1 | -150.4*
CC(C)CCN1C(=O)c2cccc3c(N)ccc(c23)C1=O | 60.9
O=C(N/N=C/c1cc2c(cc1[N+](=O)[O-])OCO2)c1ccccn1 | -81.2*
Cn1cc(/C=C2\SC(=O)N(c3ccc(O)cc3)C2=O)c2ccccc21 | -86.1*
Cc1ccccc1Cn1nnc(-c2ccc3c(c2)OCO3)n1 | -167.6*
CCCNc1nc(Cl)nc(Nc2ccc(Cl)cc2)n1 | -62.8*
Oc1ccc(Cl)cc1-c1cc(-c2ccccc2)n[nH]1 | -99.2*
